Test systems include NCI-H23 lung; NCI-H226 lung; NCI-H322M lung; HOP-62 NSCLC; NCI-H460 lung; HOP-92 NSCLC; NCI-H522 lung; A549/ATCC NSCLC; 786-0 renal; COLO 205 colon; DU-145 prostate; K-562 leukemia; MALME-3M melanoma; MDA-MB-231 breast; RXF 393 renal; SF-268 CNS; SF-295 CNS; SF-539 CNS; M14 melanoma; UACC-257 melanoma.
Assay in all cases: NCI-60 one-dose screen, 48 h (100 = growth as untreated, 0 = no growth, -100 = all killed)
Conditions in all cases: 10 µM unless noted

About 83,000 compounds went through this panel and 20% of them were active in at least one assay; those are over-represented in the sample as a whole.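 Assay: single dose, 48 h. Readout: percent growth (0 = no net growth; negative = cell death). Active: <10.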 Unmarked numbers belong to inactive results. Active and inactive are the calls of the source.

As for `COc1ccc(C2=NN(c3nc(-c4ccc(OC)cc4)c(C#N)c(=O)n3C)C(=O)CC2)cc1`, the growth in the assay on NCI-H23 lung is 99.8%; in the assay on NCI-H226 lung it was 86.1%; with NCI-H322M lung it was 91.9%; with HOP-62 NSCLC, 105%; in the assay with NCI-H460 lung, 103%; in the assay with HOP-92 NSCLC, 77.9%. The growth in the assay on NCI-H522 lung is 94.1%; in the assay on A549/ATCC NSCLC it was 104%; with 786-0 renal, 109%; in the assay on COLO 205 colon, 109%; in the assay with DU-145 prostate it was 115%; with K-562 leukemia, 101%. For the same compound, the growth is 81.6% in the assay with MALME-3M melanoma; 83.5% in the assay with MDA-MB-231 breast; 97.5% with RXF 393 renal; 100% in the assay on SF-268 CNS; 93.6% in the assay with SF-295 CNS; 93.6% in the assay on SF-539 CNS. In the assay on M14 melanoma, the growth is 95.4%.
As to `NC(=O)NCC1CCCCC1`, the growth in the assay with NCI-H23 lung is 90.7%; with NCI-H226 lung, 102%; in the assay with NCI-H322M lung it was 104%; in the assay on HOP-62 NSCLC it was 112%; in the assay on NCI-H460 lung, 105%; in the assay on HOP-92 NSCLC, 114%. For the same compound, the growth was 93.3% in the assay on NCI-H522 lung; 109% with A549/ATCC NSCLC; 101% with 786-0 renal; 111% in the assay with COLO 205 colon; 104% in the assay on DU-145 prostate; 102% in the assay with K-562 leukemia. Besides, the growth in the assay with MALME-3M melanoma was 99.3%; in the assay with MDA-MB-231 breast it was 108%; with RXF 393 renal, 101%; in the assay on SF-268 CNS, 99.1%; in the assay on SF-295 CNS, 93.1%; in the assay on SF-539 CNS, 91.4%. For the same compound, the growth with M14 melanoma was 104%.
For `CCSc1ncnc2c1ncn2C1OC(CO)C(O)C1O` (stereo unspecified), the growth in the assay on NCI-H23 lung is 24.6%; with NCI-H226 lung, 62.9%; with NCI-H322M lung it was 42.6%; in the assay with HOP-62 NSCLC, 21.1%; in the assay on NCI-H460 lung it was 14.9%; in the assay on HOP-92 NSCLC, 33%. Further, the growth with NCI-H522 lung was 19.5%; in the assay on A549/ATCC NSCLC it was 14.6%; with 786-0 renal it was 24.1%; in the assay with COLO 205 colon, 20.8%; in the assay on DU-145 prostate, 22.7%; with K-562 leukemia it was 15.9%. Further, the growth in the assay with MALME-3M melanoma is 53.5%; with MDA-MB-231 breast it was 64.4%; in the assay with RXF 393 renal it was 36.7%; in the assay with SF-268 CNS it was 19.4%; with SF-295 CNS, 31.4%; in the assay with SF-539 CNS, 25.3%. For the same compound, the growth in the assay with UACC-257 melanoma is 59.6%; in the assay with M14 melanoma, 29.6%.
Consider `CC1=NN(c2ccc(S(=O)(=O)O)cc2Cl)C(=O)C1`, for which the growth in the assay with NCI-H23 lung is 92.5%; in the assay on NCI-H226 lung, 101%; with NCI-H322M lung, 112%; with HOP-62 NSCLC, 90%; in the assay on NCI-H460 lung it was 103%; with HOP-92 NSCLC, 91.7%. For the same compound, the growth was 97.4% in the assay with NCI-H522 lung; 99.7% with A549/ATCC NSCLC; 97.6% in the assay on 786-0 renal; 112% in the assay with COLO 205 colon; 162% with DU-145 prostate; 115% in the assay with K-562 leukemia. The growth in the assay on MALME-3M melanoma was 129%; in the assay on MDA-MB-231 breast, 102%; in the assay with RXF 393 renal, 108%; in the assay on SF-268 CNS, 127%; in the assay with SF-295 CNS it was 105%; in the assay on SF-539 CNS, 92.9%. The growth is 110% in the assay with UACC-257 melanoma and 96.1% with M14 melanoma.
On to `CC(=O)O[C@@H]1CCN2C(=O)N(C)c3ccccc3[C@@H]2C1`, for which the growth in the assay with NCI-H23 lung is 98.7%; in the assay with NCI-H226 lung, 109%; in the assay with NCI-H322M lung, 108%; with HOP-62 NSCLC, 104%; with NCI-H460 lung, 104%; in the assay on HOP-92 NSCLC, 111%. Besides, the growth in the assay on NCI-H522 lung is 96.4%; in the assay with A549/ATCC NSCLC, 95%; in the assay with 786-0 renal, 101%; with COLO 205 colon, 114%; with DU-145 prostate, 121%; with K-562 leukemia, 93.5%. For the same compound, the growth in the assay with MALME-3M melanoma is 94.7%; with MDA-MB-231 breast it was 111%; in the assay on RXF 393 renal it was 115%; in the assay on SF-268 CNS, 113%; with SF-295 CNS, 88.9%; with SF-539 CNS, 97.7%. In the assay on M14 melanoma, the growth was 101%.
Regarding `CN(CSc1ccc(Cl)cc1)c1ccc(CSc2ccc(Cl)cc2)cc1`, the growth in the assay with NCI-H23 lung was 90.6%; in the assay with NCI-H226 lung, 43.3%; in the assay on NCI-H322M lung, 86.4%; in the assay on HOP-62 NSCLC, 118%; with NCI-H460 lung it was 62%; with HOP-92 NSCLC, 57.2%. Besides, the growth is 32% with NCI-H522 lung; 50.5% in the assay on A549/ATCC NSCLC; 31.6% with 786-0 renal; 41% with COLO 205 colon; 87.8% in the assay with DU-145 prostate; 83.7% in the assay on K-562 leukemia. The growth is 102% in the assay with MALME-3M melanoma; 22.2% with MDA-MB-231 breast; 68.7% with RXF 393 renal; 43.3% in the assay with SF-268 CNS; 70.5% in the assay on SF-295 CNS; 47.4% in the assay with SF-539 CNS. In addition, the growth was 76% in the assay on UACC-257 melanoma and 49.7% in the assay with M14 melanoma.
As for `CCCCCC1CCCCN1C(=O)OCC` (stereo unspecified), the growth with NCI-H23 lung is 106%; in the assay with NCI-H226 lung, 122%; with NCI-H322M lung, 112%; in the assay with HOP-62 NSCLC it was 117%; in the assay on NCI-H460 lung, 108%; in the assay with HOP-92 NSCLC, 75.9%. For the same compound, the growth was 98.2% with NCI-H522 lung; 105% with A549/ATCC NSCLC; 88.2% with 786-0 renal; 101% in the assay with COLO 205 colon; 105% in the assay with DU-145 prostate; 94.9% with K-562 leukemia. The growth with MALME-3M melanoma is 90.9%; in the assay on MDA-MB-231 breast, 103%; in the assay on RXF 393 renal it was 170%; in the assay on SF-268 CNS, 99.7%; in the assay on SF-295 CNS, 123%; with SF-539 CNS it was 107%. The results for the growth in the assay with UACC-257 melanoma and with M14 melanoma were 106% and 97.4%, respectively.
As for `O=c1[nH]c2c3ccncc3cc(-c3cccc(Cl)c3)c2c2cnccc12`, the growth is 50.8% with NCI-H23 lung; 29.6% in the assay with NCI-H226 lung; 56.2% in the assay with NCI-H322M lung; 0.205% (active) in the assay with HOP-62 NSCLC; 5.33% (active) in the assay on NCI-H460 lung; 5.61% (active) in the assay with HOP-92 NSCLC. In addition, the growth was 53.7% in the assay on NCI-H522 lung; 27.4% in the assay on A549/ATCC NSCLC; 17.4% with 786-0 renal; 25.4% in the assay on COLO 205 colon; 39.5% in the assay with DU-145 prostate; 75% with K-562 leukemia. For the same compound, the growth with MALME-3M melanoma is 69.1%; with MDA-MB-231 breast, 35.1%; in the assay on RXF 393 renal, -16.5% (active); in the assay with SF-268 CNS, 53.9%; in the assay on SF-295 CNS, 31.4%; in the assay on SF-539 CNS, 2.59% (active). Besides, the growth in the assay on UACC-257 melanoma was 49.5%; with M14 melanoma it was 55.2%.
For the compound `COC(=O)[C@]12CC[C@@H](C)[C@H](C)[C@@H]1C1=CC[C@@H]3[C@@]4(C)C[C@@H](OC(C)=O)[C@H](O)[C@@](C)(COC(C)=O)[C@@H]4[C@H](O)C[C@@]3(C)[C@]1(C)CC2`, the growth was -83.3% (active) with NCI-H23 lung; -57.8% (active) in the assay on NCI-H226 lung; -92.6% (active) in the assay with NCI-H322M lung; -84% (active) with HOP-62 NSCLC; -86.9% (active) with NCI-H460 lung; -67.4% (active) in the assay on HOP-92 NSCLC. The growth was -81.6% (active) with NCI-H522 lung; -86.2% (active) in the assay on A549/ATCC NSCLC; -81.9% (active) in the assay on 786-0 renal; -81.3% (active) in the assay with COLO 205 colon; -91.9% (active) in the assay on DU-145 prostate; -10.7% (active) in the assay on K-562 leukemia. For the same compound, the growth is -70.5% (active) in the assay with MALME-3M melanoma; -68% (active) in the assay with MDA-MB-231 breast; -79.2% (active) in the assay on RXF 393 renal; -71.9% (active) with SF-268 CNS; -91.8% (active) in the assay on SF-295 CNS; -85.1% (active) in the assay on SF-539 CNS. In the assay on M14 melanoma, the growth was -73.3% (active).

Values taken from PubChem BioAssay (NCI).
